The values below come from PubChem BioAssay AID2314 (National Center for Advancing Translational Sciences (NCATS), 2010).

Structures are written as SMILES. In all, about 300,000 compounds went through this assay and about 37,000 (12%) were called active. Cut-off read from the data, not from the text of the source: active = max response mostly above about 13% (no sharp cut-off); inactive = mostly below about 14%. The entries come from a sample that favours actives as a whole.

This assay is described as follows: Cycloheximide Counterscreen for Small Molecule Inhibitors of Shiga Toxin. Note: read at 38.3 µM for the half of the compounds with a filed dose; 0% is about no effect. The following applies: cell reporter, cycloheximide protein synthesis inhibition counterscreen; active compounds read high.
As for `CC(C)Cc1nnc(NC(=O)CCc2ccccc2)s1`, the max response is -1.48% (inactive).

Regarding `CC(=O)N/N=C/c1cc2c(cc1[N+](=O)[O-])OCO2`, the max response is -3% (inactive).

As to `NC(=O)C1=C[C@@H](c2csc3ccccc23)C[C@@H](OCc2ccc(CO)cc2)O1`, the max response was -2.5% (inactive). For `Cc1ccc(N(Cc2cc(=O)[nH]c3ccccc23)C(=O)CCl)cc1` the value was -3.54% (inactive); for `COc1ccc(Nc2oc(-c3ccccc3Cl)nc2C#N)cc1`, 9% (inactive); for `Cc1nc(C(=O)N2CCCC(C(=O)c3ccc(Cl)cc3)C2)cs1` (stereo not drawn), 0.775% (inactive). On to `O=C1CS(=O)CN1c1ccc(Oc2ccccc2)cc1` (stereo not drawn), for which the max response is -1.61% (inactive). Under `COc1cc(C(=O)N2CCN(C3CCC(C)CC3)CC2)cc(OC)c1OC` (stereo not drawn) stands -0.901% (inactive). For `Cc1ccc(NC(=O)O/N=C/c2cccc([N+](=O)[O-])c2)cc1` the value was 40.6% (active).

On to `COc1cc(C(C(=O)NC2CCCC2)N(Cc2ccccc2)C(=O)c2snc(C(N)=O)c2N)ccc1O` (stereo not drawn), for which the max response is -3.72% (inactive). For `O=S(=O)(c1ccc(Br)cc1)n1ccc2ccccc21` the value was -2.94% (inactive). For `O=C(NCCc1c[nH]c2ccccc12)C1CCN(Cc2ccc(Br)cc2)CC1`, the max response is -1.22% (inactive). Under `COc1ccc2nc(Nc3nc4ccc(NC(C)=O)cc4s3)sc2c1` stands 6.12% (inactive). For `O=C1CCC(=O)N(O)CCCCCNC(=O)CCC(=O)N(O)CCCCCNC(=O)CCC(=O)N(O)CCCCCN1` the value was -3.2% (inactive); for `COc1ccc(C2CC(c3cccs3)=NN2C(=O)COC(=O)c2cc3ccccc3cc2O)cc1OC` (stereo not drawn), -1.77% (inactive).

Regarding `O=C(CCC(=O)Nc1ccccc1)N/N=C/c1ccccc1F`, the max response was 25.1% (active). With `Cc1ccc(/C=N/NC(=O)CN2CCN(Cc3ccccc3)CC2)s1`, the max response was 8.96% (inactive). Under `CCOc1c(Cl)cc(/C=N/O)cc1OC` stands 5.27% (inactive). For `CC1CCc2c(nc3ncnn3c2Nc2ccc(OC(F)(F)F)cc2)C1` (stereo not drawn) the value was 0.841% (inactive). In the case of `Cc1ccc(S(=O)(=O)N(Cc2ccc(Cl)cc2)c2ccccc2C(=O)NCc2cccnc2)cc1`, the max response is 7.18% (inactive).

As for `CN1C/C(=C/c2cccs2)C(=O)/C(=C\c2cccs2)C1`, the max response is 35.9% (active). In the case of `O=c1c2ccccc2nc(/C=C/c2ccco2)n1-c1ccccc1O`, the max response was 24.2% (active). With `COc1ccc(N2C(=O)C(CC(=O)Nc3ccccc3)N(Cc3ccc(OC)c(OC)c3)C2=O)cc1` (stereo not drawn), the max response was 14.6% (inactive). For `CSc1ccccc1-c1nnc(-c2ccc(Cl)cc2)o1` the value was 29% (active); for `COc1ccccc1C(=O)NCc1nnc(SC(C)C(=O)Nc2nccs2)n1C` (stereo not drawn), 2.76% (inactive).

As to `COc1ccccc1N1CCN(C(=O)c2cc(-c3ccc(Cl)c(Cl)c3)on2)CC1`, the max response is -1.8% (inactive). Under `O=C(N/N=C/c1ccc2c(c1)OCO2)C(=O)N1CCCC1` stands 46.6% (active). Under `COC(=O)Nc1nc2ccc(Sc3ccccc3)cc2[nH]1` stands 27.6% (active). Under `Cc1noc(C)c1CSCC(=O)N(CCC(C)C)c1c(N)n(Cc2ccccc2)c(=O)[nH]c1=O` stands -1.36% (inactive); under `CCOc1ccccc1NC(=O)Cn1nnc(C(=O)NCc2cccs2)c1N`, -7.84% (inactive); under `N/C(=N\OC(=O)c1cc(-c2ccccc2)nc2ccccc12)c1ccncc1`, -3.22% (inactive). For the molecule `CC(C)CC(=O)N1CCN(Cc2ccccc2Br)CC1`, the max response was -2% (inactive). Under `c1ccc2sc(NN=C3CCCC3)nc2c1` stands 38.7% (active); under `O=Cc1cn(-c2ccccc2)nc1-c1ccccn1`, 3.16% (inactive); under `Cc1cc(C(=O)NNS(=O)(=O)c2ccccc2C(F)(F)F)nn1C(C)(C)C`, 7.74% (inactive). For `O=C(OCC#CCSc1nnc(-c2ccncc2)o1)c1sc2ccccc2c1Cl` the value was -4.75% (inactive); for `CC1CCCC(NC(=O)CN2CCN(Cc3ccc(Cl)cc3)C2=O)C1C` (stereo not drawn), -4.51% (inactive); for `O=C(CSc1ccccn1)Nc1nc2c(ccc3ccccc32)s1`, 15% (inactive). Under `Cc1cc(/C=N/NC(=O)c2cccnc2)c(C)n1CC(C)C` stands 42.1% (active).

For the molecule `CC(Sc1nnc(COc2ccccc2)n1-c1ccccc1)C(=O)O` (stereo not drawn), the max response is -3.12% (inactive). For `COc1cccc(CC(=O)Nc2ccc(-c3csc(C)n3)cc2)c1` the value was 15.4% (inactive).

Take `Fc1ccc(Cn2nnnc2C(c2cccs2)N2CCCCCC2)cc1` (stereo not drawn): the max response is 0.541% (inactive). Turning to `Cc1ccc(C(=O)NC(=S)NCCN2CCOCC2)cc1`, the max response is 31.2% (active). Under `Cc1cccc(NC(=S)Nc2ccc3cn[nH]c3c2)c1` stands 7.4% (inactive); under `O=C(OCC(=O)c1cccs1)C1=COCCO1`, 51.4% (active); under `Cc1ccsc1C1C(C#N)=C(N)OC2=C1C(=O)CC(C)C2` (stereo not drawn), -3.34% (inactive).

For `O=C(c1ccc(S(=O)(=O)N2CCCC2)cc1)N1CCN(c2ccccc2F)CC1`, the max response is -1.05% (inactive). For `O=S(=O)(/C=C/c1ccccc1)N1CCNCC1` the value was 0.861% (inactive); for `COc1ccc(C2NC(=O)N(C)C(C)=C2[N+](=O)[O-])cc1` (stereo not drawn), -2.28% (inactive).

For `Cc1noc(C)c1-c1ccc2ncnc(NCc3ccc4[nH]ccc4c3)c2c1`, the max response was 56.1% (active). For `CCCC(=O)N1c2ccccc2NC2=C(C(=O)CCC2)C1c1ccc(F)cc1` (stereo not drawn) the value was -1.45% (inactive).

With `O=S(=O)(NC1CCCCC1N1CCN(c2ccccc2F)CC1)c1ccccc1` (stereo not drawn), the max response was 7.38% (inactive). For `COc1ccc(N/N=C2/CCCCC2=O)cc1` the value was 29.4% (inactive).

`O=C1c2ccccc2C(Nc2ccc3c(c2)OCCO3)N1Cc1ccco1` (stereo not drawn): the max response is 86.7% (active). Take `O=C(Nc1ccc(NC(=O)c2ccccc2F)cc1)c1ccccc1F`: the max response was 12.7% (inactive). On to `CC/C(=N\NC(=S)NC(C)C)c1ccc(OC(F)F)cc1`, for which the max response is 7.39% (inactive).

As to `S=C(Nc1cccc(Cl)c1)Nc1ccc2cn[nH]c2c1`, the max response is 24.8% (active).

As to `COc1ccc(NC(=O)c2cccc(NC(=O)c3ccco3)c2)c(OC)c1`, the max response is -3.4% (inactive). Under `CCOc1ccc(NC(=O)CC2NCCNC2=O)cc1` (stereo not drawn) stands 0.991% (inactive). Under `Cc1cc(N2CCCC2)n2nc(C)c(-c3ccccc3)c2n1` stands 6.19% (inactive). Under `O=C(Nc1ccncc1)c1ccccc1[N+](=O)[O-]` stands -7.9% (inactive). For `Cc1ccc(C)c(NC(CC(=O)c2ccccc2)C(=O)OCC(=O)c2cccs2)c1` (stereo not drawn), the max response was -1.02% (inactive). With `COCCNC(=O)CN(Cc1ccco1)C(=O)CCC(=O)Nc1nccs1`, the max response is -7.71% (inactive).
